Drawing on PubChem BioAssay (Tox21), this text covers Potency for 40 compounds.

Each structure is given as a SMILES string. Inconclusive results are not listed. Entries that show only a call come without a potency. Calls of active or inactive are those of the source. Calls follow the shape of the dose curve; as a rule, active = well fitted cell-killing curve with a large enough effect in the repeat runs; inconclusive = weak or mixed curves, or effect the other way; inactive = flat fitted curve, though single readings scatter.
Potency is read from the fitted curve at half-maximal effect.

The assay can be described thus: qHTS assay to identify small molecule agonists of the constitutive androstane receptor (CAR) signaling pathway - cell viability counter screen (AID 1224836). Also: nearly all actives have a fitted effect of over 45% in size. The settings on record: HepG2-CYP2B6-hCAR viability, CellTiter-Fluor, 23 h, PK11195 added to every well; series mostly up to 92.4 µM. An excerpt:
U.S. Tox21 Program National Center for Advancing Translational Sciences [NCATS] NIH Chemical Genomics Center [NCGC] U.S. Environmental Protection Agency [EPA] National Institutes of Environmental Health Sciences [NIEHS] National Toxicology Program [NTP] U.S. Food and Drug Administration [FDA] Tox21 Assay Overview: The constitutive androstane receptor (CAR) is a nuclear receptor which regulates multiple drug metabolizing enzymes (DMEs) and transporters. Activating CAR will generally increase the transcription and subsequent translation of CYP2B6 and CYP3A4. These two DMEs represent about 50% of the drug metabolizing potential in the body. […] Recently, there have also been studies performed indicating CARs role in energy metabolism and cancer therapy. Therefore, inducing CARs activity could have a potential effect on diabetes and cancer. Identifying environmental toxins and compounds which modulate CAR, through the use of the Tox21 10K compound collection, will be an important step in determining the toxicity and potential therapeutic effects these factors will have on the human body. To differentiate true CAR agonists from cytotoxic substances, the assay is multiplexed with a cell viability assay.
Tox21 Assay Protocol Summary: A double-stable (hCAR and CYP2B6-2.2kb) transfected cell line, derived from human hepatoma (HepG2) cells, was utilized for the duration of the quantitative high-throughput screens. The HepG2-CYP2B6-hCAR cells were dispensed at 2500 cells/4 uL/well in 1536-well white solid bottom plates using a Multidrop Combi. After the assay plates were incubated at 37 C/5% CO2 for 4 hrs, 23 nL of compounds at 15 concentrations (from 5-48 columns) or positive control (from 1 to 4 columns) were transferred to the assay plates using a Pintool station. One uL of PK11195 (final concentration = 0.75 uM) was added, using a Flying Reagent Dispenser, inside each well. After a 23 hr incubation period at 37 C/5% CO2, 1 uL of CellTiter-Fluor reagent was added into each well of the assay plates using a Flying Reagent Dispenser. The fluorescence intensity in the plates was then measured using a ViewLux plate reader.
(In general: Quantitative high-throughput screening tests each substance at several concentrations.)
For `CCN(CC)CCCC(C)Nc1c2ccc(Cl)cc2nc2ccc(OC)cc12` (stereo not given), the Potency entry is “inactive”.
With `C1CCCC1`, the Potency entry was “inactive”.
Regarding `N=C1C=CC(=C(c2ccc(N)cc2)c2ccc(N)cc2)C=C1`, the Potency is 34.4 µM (active).
On to `O=C(N/N=C/c1ccccc1O)c1ccncc1`, for which the Potency entry is “inactive”.
Regarding `CCC(Cl)C(Cl)C(Cl)CC(Cl)C(Cl)C(C)Cl` (stereo not given), the Potency result was “inactive”.
In the case of `CCCC/C=C/CCCCO`, the Potency result was “inactive”.
Next, `Oc1ccc2c(c1)-c1ccccc1C2`: “inactive”; `CCC(CN)=C(c1ccccc1)c1ccccc1`: “inactive”; `COc1c(C)c2c(c(O)c1C/C=C(\C)CCC(=O)O)C(=O)OC2`: “inactive”.
With `Oc1cccc(-c2c3nc(c(-c4cccc(O)c4)c4ccc([nH]4)c(-c4cccc(O)c4)c4nc(c(-c5cccc(O)c5)c5ccc2[nH]5)CC4)C=C3)c1`, the Potency is 5.96 µM (active).
Next, `CC1=C(C(=O)OC(C)C)C(c2cccc([N+](=O)[O-])c2)C(C(=O)OC2CN(C(c3ccccc3)c3ccccc3)C2)=C(N)N1` (stereo not given): 29.8 µM (active); `O=C(O)c1c(Cl)cccc1Cl`: “inactive”.
With `CCC(C)Nc1ccc(NC(C)CC)cc1` (stereo not given), the Potency is 19.7 µM (active).
Regarding `O=C(Nc1cccc(Cl)c1)OCC#CCCl`, the Potency was 54.5 µM (active).
On to `Cc1onc(-c2c(Cl)cccc2Cl)c1C(=O)N[C@@H]1C(=O)N2[C@@H]1SC(C)(C)[C@@H]2C(=O)O`, for which the Potency result was “inactive”.
Consider `CCCCN1C(=O)[C@@H]([C@H](O)C2CCCCC2)NC(=O)C12CCN(Cc1ccc(Oc3ccc(C(=O)O)cc3)cc1)CC2`, for which the Potency result is “inactive”.
Next, `C=CC(=O)OCCn1c(=O)n(CCOC(=O)C=C)c(=O)n(CCOC(=O)C=C)c1=O`: 48.6 µM (active); `O=c1[nH]cnc2nc[nH]c12`: “inactive”.
For `Nc1ccc(N)c2ccccc12`, the Potency is 30.6 µM (active).
Regarding `O=c1[nH]sc2cc(Cl)ccc12`, the Potency result is “inactive”.
Under `COC(=O)c1cc(Cl)ccc1OC` stands “inactive”; under `N#CC1(c2ccc(F)cc2)CCC(=O)CC1`, “inactive”; under `CCCCCCCCS(=O)C(C)Cc1ccc2c(c1)OCO2` (stereo not given), “inactive”.
For `COc1cc(-c2ccc(N=C=O)c(OC)c2)ccc1N=C=O`, the Potency result is “inactive”.
In the case of `Cc1ccc2oc(CN(Cc3ccccc3)C(=O)Nc3c(F)cc(F)cc3F)c(-c3ccc(Cl)cc3)c2c1`, the Potency entry is “inactive”.
As to `CCc1cc(SCc2sc(-c3ccc(C(F)(F)F)cc3)nc2CN2CCN(c3ccc(OC)cc3)CC2)ccc1OCC(=O)O`, the Potency entry was “inactive”.
Under `CCCCC(CC)COC(=O)c1ccccc1C(=O)O` (stereo not given) stands “inactive”; under `CSc1cnc(C)cn1`, “inactive”; under `OCc1c[nH]c2ccccc12`, “inactive”.
Regarding `Cc1cc(O)c(Cl)c(C)c1Cl`, the Potency entry was “inactive”.
As to `CCCCCCCCCCCCCCCS(=O)(=O)Oc1ccccc1`, the Potency result is “inactive”.
For the compound `CC/C(=C(\c1ccc(O)cc1)c1ccc(OCCN(C)C)cc1)c1ccccc1`, the Potency was 68.7 µM (active).
For `CC[C@H]1O[C@]2(CC[C@@H]1C)C[C@@H]1C[C@@H](C/C=C(\C)C[C@@H](C)/C=C/C=C3\CO[C@@H]4[C@H](O)C(C)=C[C@@H](C(=O)O1)[C@]34O)O2`, the Potency was 68 µM (active).
Turning to `Cc1[nH]nc2c1N=C(c1ccccc1Cl)c1cc([N+](=O)[O-])ccc1N2`, the Potency was 27.3 µM (active).
On to `O=C(c1ccc(O)cc1O)c1ccc(O)cc1O`, for which the Potency result is “inactive”.
Next, `COC(=O)C1=C(C)NC(C)=C(C(=O)OCCc2ccc(N3CCN(C(c4ccccc4)c4ccccc4)CC3)cc2)C1c1cccc([N+](=O)[O-])c1` (stereo not given): “inactive”.
Take `COCCCC/C(=N\OCCN)c1ccc(C(F)(F)F)cc1`: the Potency result was “inactive”.
Next, `CCOc1nc2cccc(C(=O)OC(C)OC(=O)OC3CCCCC3)c2n1Cc1ccc(-c2ccccc2-c2nn[nH]n2)cc1` (stereo not given): “inactive”.
Under `CC(=O)S[C@@H]1CC2=CC(=O)CC[C@]2(C)[C@H]2CC[C@@]3(C)[C@@H](CC[C@@]34CCC(=O)O4)[C@H]12` stands “inactive”; under `O=C1c2ccccc2Cc2ccccc21`, “inactive”.
